Measured values: PubChem BioAssay (NCATS)
Results filed as inconclusive are left out. Where a call stands in place of a potency, no number is given. Activity calls are given as the source filed them. The call rests on the fitted dose curve; in most records, active means well fitted inhibition curve with a large enough effect; inconclusive means small, poorly fitted or top-dose-only effect; inactive means flat fitted curve, though single readings scatter.

How the values were obtained:
[1] = target: Glutathione peroxidase 1 (Homo sapiens) (UniProt P07203); assay: Primary qHTS Assay for Inhibitors of Recombinant Selenoprotein Glutathione Peroxidase 1 (GPX1) (AID 1845191); further: nearly all actives have a fitted effect of over 65% in size
Sequence of Glutathione peroxidase 1 (Homo sapiens) (P07203 whole entry, looked up): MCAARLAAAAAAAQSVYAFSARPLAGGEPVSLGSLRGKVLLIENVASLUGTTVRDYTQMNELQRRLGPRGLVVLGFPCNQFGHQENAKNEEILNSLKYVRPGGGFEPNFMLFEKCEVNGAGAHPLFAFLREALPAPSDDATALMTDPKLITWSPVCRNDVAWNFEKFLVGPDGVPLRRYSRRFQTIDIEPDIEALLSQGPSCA
In short: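 GR-coupled assay: compounds preincubated 30 min at room temperature with GPX1, then reaction started with CHP; final 10 nM GPX1, 1 mM GSH, 0.5 mM CHP, 0.5 mM NADPH, 100 nM GR, 0.01% BSA, pH 7.5 Tris buffer. NADPH fluorescence (340/450 nm) read at 0 and 15 min.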

[2] = target: Phospholipid hydroperoxide glutathione peroxidase GPX4 (Homo sapiens) (UniProt P36969); assay: Primary qHTS Assay for Inhibitors of Recombinant Selenoprotein Glutathione Peroxidase 4 (GPX4) (AID 1845192); further: nearly all actives have a fitted effect of over 65% in size
Sequence of Phospholipid hydroperoxide glutathione peroxidase GPX4 (Homo sapiens) (P36969 whole entry, looked up): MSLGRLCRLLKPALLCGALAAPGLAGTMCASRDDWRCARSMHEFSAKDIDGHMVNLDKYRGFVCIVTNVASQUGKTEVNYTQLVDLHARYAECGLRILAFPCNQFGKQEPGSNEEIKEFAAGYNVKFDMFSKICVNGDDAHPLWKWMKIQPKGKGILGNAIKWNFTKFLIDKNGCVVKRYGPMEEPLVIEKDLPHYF
In short: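 GR-coupled assay: recombinant GPX4 preincubated 30 min with compound at room temperature; final 200 nM GPX4, 1 mM GSH, 0.5 mM cumene hydroperoxide, 0.5 mM NADPH, 100 nM GR, 0.01% BSA, pH 7.5 Tris. NADPH fluorescence (340/450 nm) read at 0 and 15 min.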

[3] = target: Luciferin 4-monooxygenase (Photinus pyralis) (UniProt P08659); assay: Primary firefly luciferase (FLuc) qHTS assay for identification of artifact compounds. (AID 1845220); settings: outcome: dose series up to 54.1 µM unless noted; further: series mostly up to about 54 µM; nearly all actives have a fitted effect of over 60% in size
In short: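 Titrated compounds were incubated 15 min at RT, protected from light, with luciferin and ATP at 10 uM; reaction started with 10 nM FLuc, luminescence imaged at 5 min, and concentration-response fitted by Hill equation.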

| SMILES | Potency [1] | Potency [2] | outcome [3] |
| --- | --- | --- | --- |
| CC(C)(C)C(=O)C(Oc1ccc(Cl)cc1)n1ccnc1 (centres undefined) | inactive | inactive | inactive |
| NCCNCCNCCN | inactive | inactive |  |
| COc1ccc2c(c1)C(=O)N(CCc1ccc(S(=O)(=O)NC(=O)NC3CCCCC3)cc1)C(=O)C2(C)C | inactive | inactive | inactive |
| O=C(CCCN1CCN(c2ccccn2)CC1)c1ccc(F)cc1 | inactive | inactive | inactive |
| O=C1Nc2ccc(Cl)cc2[C@@](C#CC2CC2)(C(F)(F)F)O1 | inactive | inactive | inactive |
